Laboratory results published in PubChem BioAssay AID2736 (Broad Institute, 2010).
Some of the results follow. The source made the active and inactive calls.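 Rule for the calls: active = every replicate shows more than 75% inhibition of signal versus neutral control wells; inconclusive = half to three quarters of replicates exceed 75% inhibition; inactive = fewer than half of replicates exceed 75% inhibition.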

Assay: Vibrio harveyi AI-2 signaling luminescence modulation – JMH597 strain, confirmation (AID 2736)
Conditions: Vibrio harveyi JMH597 AI-2 quorum sensing luminescence, 9 h; at 7.5 µM; stronger effect = higher value; luxN and CqsS knockout, AI-2 only

inhibition, active:
O=C(/C=C/c1ccc2c(c1)OCCO2)c1ccc(O)cc1 95.7%
S=C(NCc1ccc(Cl)cc1)NC1CCCCC1 95.5%
Cc1ccc(Oc2cnn(-c3ccccc3)c(=O)c2Br)cc1 99.3%
Cc1ccc(NS(=O)(=O)c2ccc3c(c2)NC(=O)CO3)cc1 95%
O=S(=O)(Nc1cccc(Oc2ccc(Cl)cc2)n1)c1ccc(F)cc1 99.7%
CC(=O)c1cccc(OCc2cc(C(=O)NC(C)Cc3cccnc3)no2)c1 (stereo not given) 95.5%
O=C(/C=C/c1ccc2c(c1)OCO2)NCc1ccc(F)cc1 94.2%
Cc1cc(C(=O)OCC(=O)Nc2ccc(F)c(F)c2)c(C)o1 97.8%
Cc1cccc(CSc2ccc(-c3cccs3)nn2)c1 96.9%
COC(=O)c1ccc(SCc2ccccc2)nc1 97.3%
Cc1ccc(Cc2nc(-c3cccc(C)c3)no2)cc1 94.6%
O=C1COc2ccc(S(=O)(=O)Nc3ccc(OC(F)(F)F)cc3)cc2N1 99.2%
O=C(COc1ncnc2ccccc12)NC(=O)NCc1ccccc1 96.5%
CCOC(=O)c1nn(-c2cccc(C)c2)cc1C(=O)c1ccccc1 93.5%
O=C(Cn1cnc2ccccc2c1=O)Nc1cccc(S(=O)(=O)N2CCCCC2)c1 88.6%
